# Assay outcomes: PubChem, several laboratories
# Hits are enriched below; roughly 3.4% of the tested compounds scored in any of these assays.
# TMEM16A act: activators or potentiators of mouse TMEM16A chloride channel; Q8BHY3; HEK293 TMEM16A/YFP-H148Q/I152L, iodide quench fluorescence; hits give low values; actives 0.3% (n = 340,000); AID 623877; B-score at 10 µM;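 active means fluorescence-ratio B-score plate-corrected deviation score at least 3 library SD below zero, with starting fluorescence score within 5 deviations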;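 further: channel opened by trigger with iodide after compound preincubation; score built on the fluorescence ratio of max minus min over baseline; more negative score means more quench and so TMEM16A activation or potentiation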
# NTR1 ag: activates human neurotensin receptor 1; AID 493036; activation, % at 20 µM; NTR1-U2OS beta-arrestin-GFP spot imaging, agonist mode; actives 0.17% (n = 330,000);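 active means activation at or above 40% of the spot to cytoplasm intensity ratio, with at least 20 cells analyzed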;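 further: 0% = DMSO without peptide and 100% = 100 nM NTR1 peptide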
# MEKK2wt PB1 HTS: raises or lowers MEK5 binding to wildtype human MEKK2 PB1 domain; binding response (% of control), % at 10 µM; actives 1.1% (n = 290,000); bead flow cytometry, Alexa488-MEK5 binding to MEKK2 WT; actives lie on both sides; AID 1531; Q9Y2U5; in the data active means binding response below about 67% or above about 130%
# MEKK2 mut-MEK5: signal of MEK5 binding to mutant human MEKK2 PB1 domain; bead flow cytometry, Alexa488-MEK5 binding to MEKK2 mutant; percent response, % at 10 µM; actives 0.35% (n = 290,000); in the data active means percent response above about 24%, passing the limit was not always enough
# MEKK3 PB1 HTS: raises or lowers MEK5 binding to the human MEKK3 PB1 domain; Q99759; bead-based flow cytometry, Alexa488-MEK5 binding to MEKK3; actives lie on both sides; 0 = blocked by unlabeled MEK5, 100 = vehicle; binding response (% of control), % at 10 µM; actives 1.4% (n = 290,000); AID 1529;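 active means binding response more than 3 SD above or below the average of its plate-row segment, actives on both sides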;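 further: Alexa488 bead fluorescence after subtracting the streptavidin-only scavenger bead signal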
# TMEM16A inh: inhibitors of mouse TMEM16A calcium-activated chloride channel; Q8BHY3; HEK293 TMEM16A/YFP iodide influx fluorescence, ionomycin; actives 1.2% (n = 310,000); normalized B-score (activity score, 25-100; higher = stronger inhibition) at 10 µM; AID 588511;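 active means ratio plate-corrected score three or more library SD toward inhibition, starting fluorescence score within five deviations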;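 further: score derived from kinetic fluorescence span divided by baseline fluorescence per well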
# MEKK2wt confirm: raises or lowers MEK5 binding to wildtype human MEKK2, retest; shares compounds with MEKK3 PB1 HTS; bead flow cytometry, Alexa488-MEK5 binding to MEKK2 WT; actives lie on both sides; binding response (% of control), % at 10 µM; actives 2.4% (n = 5,900); AID 1892; in the data active means binding response below about 16% or above about 210%; inactive means in between
# MEKK2mut-MEK5: signal of MEK5 binding to mutant human MEKK2, retest; actives 2% (n = 5,900); shares compounds with MEKK3 PB1 HTS; bead flow cytometry, Alexa488-MEK5 binding to MEKK2 mutant; percent response, % at 10 µM; in the data active means percent response mostly above about 71%, no sharp cut-off; inactive means mostly below about 38%;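 further: higher means compound restores mutant binding toward wildtype level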
# MEKK3-MEK5 inh: confirmation of inhibitors of MEK5 binding to human MEKK3; bead flow cytometry, Alexa488-MEK5 binding to MEKK3; hits give low values; actives 1.8% (n = 5,900); binding response (% of control), % at 10 µM; shares compounds with MEKK3 PB1 HTS;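 active means binding response below 72% of control, or above a set upper limit, though filed actives all read lower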;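 further: 100% = DMSO only wells and 0% = binding blocked by excess unlabeled MEK5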
# An asterisk follows results filed as active; i = inactive; nt = no result shown; ! = not active in a repeat; [ ] = remark or other dose.
SMILES,TMEM16A act,NTR1 ag,MEKK2wt PB1 HTS,MEKK2 mut-MEK5,MEKK3 PB1 HTS,TMEM16A inh,MEKK2wt confirm,MEKK2mut-MEK5,MEKK3-MEK5 inh
Cc1cc(C)cc(NC(=S)N2CCC(NC(=O)c3ccco3)CC2)c1,i,1.0,98.0,-1.0,100.0,i,nt,nt,nt
NC(=O)NC(=O)COC(=O)c1cccnc1Nc1ccccc1F,i,-0.7,62.0*[inhibitor],-49.0,65.0*[inhibitor],i,107.0,2.0,107.0
Cc1[nH]n(-c2ccccc2)c(=O)c1C(C[N+](=O)[O-])c1ccccc1Cl (stereo unspecified),i,2.1,104.0,9.0,107.0,i,nt,nt,nt
C#CCOCCOCCOCCNc1nc(N2CCN(C(=O)[C@H](CCCCN)n3cc(CCCC)nn3)CC2)nc(N2CCN(C(=O)[C@H](CCCCN)n3cc(CCCC)nn3)CC2)n1,i,-0.2,159.0*,13.0,110.0,i,152.0,32.0,104.0
Cc1cccc(-c2nc(CSc3nc4c(c(=O)[nH]3)CCC4)c(C)o2)c1,i,16.9,101.0,-3.0,113.0,i,nt,nt,nt
CCN1CCN(C(c2ccccc2)c2nnnn2Cc2ccccc2)CC1 (stereo unspecified),i,0.0,139.0*,9.0,144.0*,i,114.0,17.0,108.0
Cc1ccc2c(c1)N(C(C)C(=O)NCc1ccc3c(c1)OCO3)C(=O)CO2 (stereo unspecified),i,0.4,29.0*[inhibitor],-14.0,30.0*[inhibitor],i,130.0,12.0,107.0
Cc1nc(SCC(=O)c2cccc([N+](=O)[O-])c2)n[nH]1,i,0.9,98.0,-3.0,101.0,i,nt,nt,nt
NS(=O)(=O)c1ccc(Nc2ncccc2[N+](=O)[O-])cc1,i,2.8,0.0*[inhibitor],-41.0,1.0*[inhibitor],i,95.0,-1.0,104.0
Cc1ccc(C(=O)NNc2cc(=O)n(C)c(=O)n2C)cc1C,i,-1.7,105.0,0.0,142.0*,i,102.0,-8.0,102.0
CCOC(=O)c1c(C)n(CC)c2ccc(OC(=O)c3ccc([N+](=O)[O-])cc3)cc12,i,4.5,98.0,-1.0,96.0,i,nt,nt,nt
COc1ccc(/C(C)=N\NS(=O)(=O)c2ccccc2)cc1OC,i,2.2,110.0,1.0,132.0*,i,99.0,-1.0,105.0
c1ccc(-c2csc(NC3CCCCC3)n2)cc1,i,2.3,103.0,1.0,103.0,i,nt,nt,nt
CN1CCN(CCCN2c3ccccc3Sc3ccc(Cl)cc32)CC1,i,12.8,188.0*!,23.0,107.0,25*!,157.0,24.0,109.0
O=S(=O)(c1cccc(COc2c(Cl)cccc2Cl)c1)N1CCOCC1,i,2.3,nt,nt,nt,i,nt,nt,nt
Cc1ccccc1-c1nc(CS(=O)(=O)CC(=O)NCCCN2CCN(C)CC2)c(C)o1,i,-0.9,99.0,0.0,97.0,i,nt,nt,nt
Cc1ccc(Sc2nc(C)cc(C)c2S(C)(=O)=O)cc1,i,-0.5,95.0,-10.0,82.0*[inhibitor],i,104.0,-1.0,100.0
NC(N)=N/N=C/c1ccccc1,i,-1.6,98.0,-1.0,99.0,i,nt,nt,nt
Cc1cc(OCCOCCNCc2ccccc2)ccc1C(C)C,i,2.2,134.0*,6.0,109.0,i,100.0,-4.0,103.0
O=C(O)c1ccc(COc2ccccc2Cl)cc1,i,0.1,104.0,2.0,102.0,i,nt,nt,nt
CCSc1nc(-c2ccccc2)c(C#N)c(=O)[nH]1,i,0.0,101.0,3.0,103.0,i,nt,nt,nt
CC1(C)C(C=C(Cl)Cl)C1C(=O)N(Cc1ccccc1Cl)C1CCS(=O)(=O)C1 (stereo unspecified),i,2.5,99.0,-1.0,101.0,i,nt,nt,nt
